Only a selection was taken, and hits are over-represented in it overall.
Anaer choline gr = blocks anaerobic gram-negative growth on choline | hit rate 0.2% among 55,000 | Gram-negative bacterium anaerobic choline minimal medium, absorbance growth; active compounds read low | calls only; call rule not given here
Calls only; - = inactive; + = active, no number.

SMILES	Anaer choline gr
Cc1[nH]c(C)c(S(=O)(=O)N2CCc3ccccc3C2)c1C(=O)N1CCCC1	-
Cn1c(=O)n(Cc2ccccn2)c(=O)c2cnc(-c3ccncc3)nc21	-
Cn1nc(C(=O)NCc2ccc(Cl)cc2)c2c1CCN(C(=O)c1cccc(F)c1)C2	-
CC(C)C(=O)Nc1ccccc1SCc1cc(=O)n2c(ncn2C(C)C)n1	-
CCn1c(CN(c2ccc(F)cc2)S(C)(=O)=O)nnc1SCC(=O)c1ccc(Cl)cc1	-
Cc1ccc(NC(=O)Nc2nnc(-c3cc4ccccc4o3)o2)cc1C	-
CCC(C)NS(=O)(=O)c1cc(-c2nc(C)cs2)n(C)c1C (configuration not stated)	-
Cc1nn(-c2ccc(Br)cc2)c2nc(-c3ccccn3)cc(C(F)(F)F)c12	-
CCn1c(CN(c2ccc(F)cc2)S(C)(=O)=O)nnc1SCC(=O)Nc1ccc(F)cc1F	+
CCCCNC(=O)CSc1nc(-c2ccc(C(C)C)cc2)no1	+
c1nc2c(c(N3CCC(N4CCCCC4)CC3)n1)CCC2	+
Cc1[nH]c(C)c(S(=O)(=O)N2CCC(C(=O)N3CCc4ccccc43)CC2)c1C(=O)N1CCCCC1	-
O=C(Nc1cnn(-c2ncc(N3CCCC3)cn2)c1)NC1CCCC1	-
O=S1(=O)N(Cc2ccc(Br)cc2F)CCN1Cc1ccc(F)cc1Cl	-
CN1CCc2c(sc(NC(=O)CN3C(=O)c4ccccc4C3=O)c2-c2nc3ccccc3s2)C1	-
Cc1ccc(Cl)cc1NS(=O)(=O)c1cc(-c2nc(C(C)(C)C)cs2)cs1	-
Cc1[nH]c(C)c(S(=O)(=O)N2CCC(C(=O)N3CCc4ccccc43)CC2)c1C(=O)N1CCCC1	+
Cc1cc(C)cc(-n2c(CN3CCN(C(=O)NC4CCCC4)CC3)nc3cccnc32)c1	-
CN1CCCN(c2ncnc3c2CCC3)CC1	-
CC(C)N1CCc2c(sc(NC(=O)C3CC3)c2-c2nc3ccccc3s2)C1	+
Cn1c(N2CCCC(C(=O)Nc3nccs3)C2)cc(=O)n(C)c1=O (configuration not stated)	-
COc1ccc(-c2cc(C(=O)N3CCCC3c3cc(C)on3)no2)cc1OC (configuration not stated)	-
CCn1c(CN(c2ccc(F)cc2)S(C)(=O)=O)nnc1SCC(=O)c1ccccc1	-
CC(C)CCNC(=O)CSc1nc(-c2ccccc2)no1	-
CN(C)c1ccc(-c2noc(C3CCCC3)n2)cc1	-
SMILES	Anaer choline gr
O=C(Nc1cnn(-c2ncc(N3CCCC3)cn2)c1)C1CCC1	+
COc1ccc(-c2nn3c(CSc4ccccc4)nnc3s2)cc1	-
O=C(Nc1cnn(-c2ncc(N3CCSCC3)cn2)c1)C1CCOC1 (configuration not stated)	-
CC(C)(C)c1csc(-c2csc(S(=O)(=O)Nc3ccc(Cl)cc3F)c2)n1	+
Cc1ccc(S(=O)(=O)Nc2ccc(-c3ccc4ccccc4n3)cc2)cc1	-
CN(C)c1cccc(-c2nn3c(CSc4ccccc4)nnc3s2)c1	-
COc1ccc(S(=O)(=O)N2CCc3cc4cc(C)ccc4nc32)cc1	-
CN1CCc2c(sc(NC(=O)C3CC3)c2-c2nc3ccccc3s2)C1	-
c1ccc(SCc2nnc3sc(-c4cccnc4)nn23)cc1	+
CC(NC(=O)CCc1ccc(-n2cnc3cccnc32)cc1)c1ccccc1 (configuration not stated)	-
O=C(c1ccc(Cn2c(=O)c(=O)n(Cc3ccc(F)cc3Cl)c3cccnc32)cc1)N1CCOCC1	-
c1ccc(N2CCN(c3ncnc4c3CCC4)CC2)nc1	-
CC1(C)CC(=O)c2cnc3c(C(=O)N4CCC(N5CCCCC5)CC4)cnn3c2C1	-
CCc1ccc(NC(=O)CSc2nc(-c3ccc(C(C)C)cc3)no2)cc1	-

High-throughput results deposited in PubChem BioAssay by ICCB-Longwood Screening Facility, Harvard Medical School.
